From PubChem BioAssay (NCI)
About 79,000 compounds went through this panel and 15% of them were active in at least one assay; those are over-represented in the sample as a whole. Rule as the data show it: active = growth inhibition above about 70%; inactive = the rest.

Experiments:
[1] = NCI Yeast Anticancer Drug Screen. Data for the rad50 strain (AID 155);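 also: 0% = growth of vehicle-only cultures of the same strain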; details: S. cerevisiae rad50 strain growth inhibition; at 50.0 µM; stronger effect = higher value
How it was run: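 Inhibition values express reduced yeast growth in compound-treated cultures relative to vehicle-treated controls.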

[2] = NCI Yeast Anticancer Drug Screen. Data for the mec2-1 strain (AID 157); details: S. cerevisiae mec2-1 strain, at 50.0 µM, stronger effect = higher value
How it was run: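 Yeast mec2-1 mutant treated with compound. Readout: growth inhibition vs vehicle controls.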

[3] = NCI Yeast Anticancer Drug Screen. Data for the sgs1 mgt1 strain (AID 161);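 also: 0% = growth of cultures given vehicle only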; details: S. cerevisiae sgs1 mgt1 strain, at 50.0 µM, stronger effect = higher value
How it was run: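 Test agents were incubated with a DNA-repair-mutant yeast strain. Growth was then read and compared against vehicle-treated controls.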

[4] = NCI Yeast Anticancer Drug Screen. Data for the cln2 rad14 strain (AID 165);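 also: 0% = growth equal to vehicle treated cultures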; details: S. cerevisiae cln2 rad14 strain, at 50.0 µM, stronger effect = higher value
How it was run: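 cln2 rad14 yeast strain; compound exposure; growth inhibition read vs vehicle controls.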

[5] = NCI Yeast Anticancer Drug Screen. Data for the bub3 strain (AID 167); details: S. cerevisiae bub3 mutant strain, at 50.0 µM, stronger effect = higher value
How it was run: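 Steps: expose the mutant yeast strain to compound; grow alongside vehicle-treated cultures; measure growth; express inhibition against the vehicle cultures.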

[6] = NCI Yeast Anticancer Drug Screen. Data for the mlh1 rad18 strain (AID 175); details: S. cerevisiae mlh1 rad18 strain growth inhibition; at 50.0 µM; stronger effect = higher value
How it was run: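 Yeast w/ defined DNA-repair lesions; compound exposure; growth vs vehicle controls → % inhibition.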

Measured: growth inhibition

CN(C)Cc1cc(C(=O)/C=C/c2ccc(Cl)cc2Cl)cc(CN(C)C)c1O
inactive: [1] 6.4% | [2] -12.8% | [3] 8.55% | [4] -51.4% | [5] 8.85% | [6] 13.8%

O=c1[nH]c(Nc2nc3ccccc3[nH]2)nc(O)c1-c1ccccc1
inactive: [1] -2.85% | [2] -14% | [3] -23.2% | [4] -6.7% | [5] -6.05% | [6] -28.6%

Nc1nc(-c2cccc([N+](=O)[O-])c2)c(N=Nc2ccc(Br)cc2)s1
inactive: [1] 10.3% | [2] 12.4% | [3] 23.1% | [4] 15.8% | [5] -3.25% | [6] 5.95%

CC(=O)OC1(C(=O)OCC2CCCO2)CCCC1 (stereo unspecified)
inactive: [1] -9.6% | [2] 5.4% | [3] -3.5% | [4] -9.8% | [5] 25.8% | [6] 6.9%

COc1cc(NC=C2C(=O)OC(C)(C)OC2=O)c(OC)c(C)c1OC
inactive: [1] 1.25% | [2] -27.1% | [3] -10.1% | [4] 0.5% | [5] -22.9% | [6] 4.15%

CCCCOC(=O)C(N)Cc1ccccc1 (stereo unspecified)
inactive: [1] -20.4% | [2] -2.3% | [3] -5.65% | [4] -44.5% | [5] 23.6% | [6] -22.2%

COc1ccc2nc(NC(=O)C(=O)C(C#N)c3ccc(Cl)c(Cl)c3)sc2c1 (stereo unspecified)
inactive: [1] 36.2% | [2] 5.4% | [3] 19.1% | [4] 33.9% | [5] -2.2% | [6] 36.4%

CCOC(=S)SCc1cc(C(C)(C)C)c(O)c(C(C)(C)C)c1
inactive: [1] 2.7% | [2] 14.4% | [3] 20.2% | [4] -20.2% | [5] 1.15% | [6] 1.8%

N#Cc1c(-c2ccco2)cc(-c2ccccc2)[nH]c1=O
inactive: [1] 31.8% | [2] 8.1% | [3] 18.1% | [4] 33.3% | [5] 9.7% | [6] 25.6%

CC(=O)Nc1cc2ccccc2oc1=O
inactive: [1] -5.5% | [2] -25.1% | [3] -4.65% | [4] 2.25% | [5] -11.8% | [6] 0.75%

CC(=O)NNc1nc(C)c(C(/C=C/c2ccc(NC(C)=O)cc2)=N/NS(=O)(=O)c2ccc(C)cc2)s1
inactive: [1] -6.75% | [2] -23.8% | [3] 3.15% | [4] -6.2% | [5] 6.35% | [6] -21.4%

COC(=O)C12C3C4C1C1C2C3C41C(=O)N(C(C)C)C(C)C (stereo unspecified)
inactive: [1] 7.75% | [2] -1.45% | [3] -3.4% | [4] -3.55% | [5] 3.5% | [6] -14%

O=C(O)C1=C(C(=O)Nc2ccc(NC(=O)C3=C(C(=O)O)C4C=CC3C4)cc2)C2C=CC1C2
inactive: [1] -0.75% | [2] -0.35% | [3] -6.3% | [4] -28.4% | [5] 0.25% | [6] 9.95%

ClCCOCc1ccc(Cl)cc1Cl
inactive: [1] 24.6% | [2] 8.9% | [3] 8.4% | [4] 0.7% | [5] -3.7% | [6] 19.9%

CN(C)C1=c2c(=O)n(C)c(=O)n(C)c2=NC2C=CC=CN12 (stereo unspecified)
inactive: [1] 10.8% | [2] 13.6% | [3] 17.4% | [4] 4.15% | [5] 15% | [6] 22.6%

CCCCCCOC(=O)C[C@H]1C[C@H](C(=O)OCCCCCC)C1(C)C
inactive: [1] -4.45% | [2] -15.6% | [3] 1.8% | [4] -36.6% | [5] -21.1% | [6] -7.3%

COc1cccc(C2SCC(=O)N2c2nncs2)c1OC (stereo unspecified)
inactive: [1] -34.8% | [2] 6% | [3] 9.95% | [4] 8.3% | [5] 2.6% | [6] -9%

COc1ccc(C2=CC(=O)C(C)(C#N)CC2)cc1 (stereo unspecified)
inactive: [1] 3.9% | [2] 25.9% | [3] -4% | [4] 25.1% | [5] 34% | [6] 4.8%

O=C(O)c1cc(-c2ccccc2)ccc1O
inactive: [1] 27.8% | [2] -70.3% | [3] 12.6% | [4] 25.2% | [5] -2.6% | [6] 46.6%

NCCCNCCCCNC(=O)C(O)NC(=O)CC(O)CCCCN=C(N)N (stereo unspecified)
inactive: [1] -1.45% | [2] -0.6% | [3] -22.7% | [4] 16.8% | [5] -2.85% | [6] -24.1%

CC(=O)NC1=NC(=O)/C(=C/Cc2cccs2)N1C
inactive: [1] 6.8% | [2] 16.1% | [3] 1.55% | [4] -5.55% | [5] -23.8% | [6] -25.4%
